Measured values reported in PubChem BioAssay (NCATS).
Inconclusive results are not listed. Some compounds were tested as several samples or in several runs, with calls that do not always agree. Activity calls are given as the source filed them. The call rests on the fitted dose curve; in most records, active means well fitted curve in the direction sought with a large enough effect; inconclusive means small, poorly fitted or top-dose-only effect, or another doubt; inactive means no such curve, though single readings can be large; an effect the other way counts as inactive or inconclusive.

Experiments:
[1] = qHTS to identify inhibitors of the type 1 interferon - major histocompatibility complex class I in skeletal muscle: primary screen against the NCATS Mechanism Interrogation Plate v5.0 (MIPE) Libary (AID 1347411); conditions: iHSKM cells + IFN-b, HiBiT-tagged MHC-I luminescence, 24 h; series mostly up to 45.8 µM; further: nearly all actives have a fitted effect of over 65% in size
In short: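 Luminescence from CRISPR HiBit-tagged endogenous HLA-B in human myoblasts reported MHC class I level after 24 h of IFN-beta (4 ng/ml) plus compound. Compounds ran as 11-point 1:3 series, top 46 uM final.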

[2] = biological target: Protein phosphatase 1D (Homo sapiens) (UniProt O15297); assay: RapidFire Mass Spectrometry qHTS Assay for Modulators of WT P53-Induced Phosphatase 1 (WIP1) (AID 1347424); conditions: WIP1 dephosphorylation of phosphopeptide, RapidFire MS; series mostly up to 63 µM
Sequence of Protein phosphatase 1D (Homo sapiens) (O15297 whole entry, looked up): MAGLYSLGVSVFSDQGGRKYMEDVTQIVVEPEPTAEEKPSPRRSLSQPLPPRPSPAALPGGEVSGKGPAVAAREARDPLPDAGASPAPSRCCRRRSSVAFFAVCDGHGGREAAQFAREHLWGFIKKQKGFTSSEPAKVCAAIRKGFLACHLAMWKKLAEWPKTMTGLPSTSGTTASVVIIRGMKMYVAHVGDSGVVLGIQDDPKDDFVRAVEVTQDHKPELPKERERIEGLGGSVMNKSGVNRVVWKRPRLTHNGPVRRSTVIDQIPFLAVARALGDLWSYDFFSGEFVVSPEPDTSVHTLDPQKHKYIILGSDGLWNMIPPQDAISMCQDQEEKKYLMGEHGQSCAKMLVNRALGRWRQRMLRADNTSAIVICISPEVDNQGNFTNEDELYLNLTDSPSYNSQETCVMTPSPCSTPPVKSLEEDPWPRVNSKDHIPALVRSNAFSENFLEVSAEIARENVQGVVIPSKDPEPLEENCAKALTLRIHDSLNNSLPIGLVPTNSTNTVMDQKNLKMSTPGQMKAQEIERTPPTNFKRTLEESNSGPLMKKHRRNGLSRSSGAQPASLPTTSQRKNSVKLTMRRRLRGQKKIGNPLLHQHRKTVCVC
In short: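 RapidFire MS readout of dephosphorylated VEPPL-S-QETFS product, with 1 uM isotope-labelled peptide standard. Reaction: 10 nM WIP1, 2 uM phosphopeptide substrate, 5 min, room temperature, after 1 h compound preincubation; stopped with 0.5% formic acid.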

[3] = biological target: Protein phosphatase 1D (Homo sapiens) (UniProt O15297); assay: Rhodamine-PBP qHTS Assay for Modulators of WT P53-Induced Phosphatase 1 (WIP1) (AID 1347425); conditions: recombinant WIP1, Rhodamine-PBP phosphate fluorescence, real-time; series mostly up to 57.5 µM
In short: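 WIP1 (5 nM final) was preincubated with compound for 1 hour at room temperature. It then dephosphorylated 10 uM VEPPL-pS-QETFS peptide in Tris-HCl pH 7.5 with 30 mM MgCl2. Released Pi was detected by 10 uM Rh-PBP fluorescence (ex 525/em 598 nm) read at 1-min intervals for 11 min, as delta f1 - f0.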

[4] = Primary qHTS for inhibitors of La Crosse Virus (LACV) - induced cell death in SH-SY5Y cells (AID 1508616); conditions: SH-SY5Y LACV cytopathicity rescue, ATP luminescence, 6 d; series mostly up to 4.29 µM; further: potency means the concentration at half of the fitted maximal effect
In short: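 Rescue of virus-induced death was read as ATPLite luminescence after 6 days at 37C, scaled between DMSO wells with LACV and without virus. Cells were SH-SY5Y, 6000/well, infected at 0.01 MOI after compound addition.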

[5] = biological target: Calcium and integrin-binding protein 1 (Homo sapiens) (UniProt Q99828); assay: Primary qHTS for Identification of Calcium Integrin Binding Protein 1 (CIB1) Competitor (AID 1508620); conditions: CIB1-GST / FITC-alphaIIb peptide fluorescence polarization; series mostly up to 57.7 µM; further: potency means the concentration at half of the fitted maximal effect
Sequence of Calcium and integrin-binding protein 1 (Homo sapiens) (Q99828 whole entry, looked up): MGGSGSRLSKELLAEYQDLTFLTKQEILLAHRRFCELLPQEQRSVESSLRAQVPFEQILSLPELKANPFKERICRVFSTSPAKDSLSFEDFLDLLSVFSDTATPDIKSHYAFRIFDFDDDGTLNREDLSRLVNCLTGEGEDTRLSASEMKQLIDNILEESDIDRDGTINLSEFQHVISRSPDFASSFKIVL
In short: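 Fluorescence polarization competition: GST-tagged CIB1 (1 uM final) preincubated with compound 15 min at room temperature, then FITC-labelled alphaIIb peptide (100 nM final) added. After 15 min at room temperature, polarization read at Ex 480/Em 540.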

[6] = Validation qHTS assay for inhibitors of Activation Induced Cytidine Deaminase (AID): UDG Counterscreen signal (AID 1347427); conditions: biochemical UDG counterscreen, fluorescence signal; series mostly up to 115 µM
In short: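 Fluorescence at 560 nm excitation, 665 nm emission reports UDG signal after 250 mM NaOH (2x) addition and 30 min. Enzymes (AID 1 uM, UDG 2 U/mL, at 4/3x) preincubated 10 min with compound, then 4 h with 4x 250 nM DJC20/DJC23 substrate at room temperature.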

[7] = biological target: Single-stranded DNA cytosine deaminase (Homo sapiens) (UniProt Q9GZX7); assay: Validation qHTS assay for inhibitors of Activation Induced Cytidine Deaminase (AID): AID signal (AID 1347429); conditions: Recombinant AID, FRET ssDNA deamination with UDG, fluorescence; series mostly up to 115 µM
Sequence of Single-stranded DNA cytosine deaminase (Homo sapiens) (Q9GZX7 whole entry, looked up): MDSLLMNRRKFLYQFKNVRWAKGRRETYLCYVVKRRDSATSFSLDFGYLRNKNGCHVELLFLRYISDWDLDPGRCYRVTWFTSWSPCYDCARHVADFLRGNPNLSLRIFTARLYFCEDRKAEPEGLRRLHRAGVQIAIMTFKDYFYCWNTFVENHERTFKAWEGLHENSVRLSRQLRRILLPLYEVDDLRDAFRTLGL
In short: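 Compounds (final up to 114 uM) preincubated with AID plus UDG; 250 nM DJC20/DJC23 substrate mix (4x stock) added, 4 hr at room temperature, then NaOH, 30 min. Read 1 fluorescence at 540 nm excitation, 590 nm emission.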

[8] = biological target: Calcium and integrin-binding protein 1 (Homo sapiens) (UniProt Q99828); assay: Confirmatory qHTS for Identification of Calcium Integrin Binding Protein 1 (CIB1) Competitor (AID 1508617); conditions: CIB1 binding competition assay, biochemical qHTS; series mostly up to 114 µM; further: nearly all actives have a fitted effect of over 65% in size; further: potency means the concentration at half of the fitted maximal effect
In short: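 FP competition: CIB1-GST (1 uM final) in 5 mM HEPES pH 7.4, 125 mM NaCl, 5 mM CaCl2, 0.01% Tween20 preincubated 15 min RT with compounds (up to 114 uM), then FITC-alphaIIb peptide (100 nM), 15 min RT; Ex 480/Em 540.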

[9] = biological target: Calcium and integrin-binding protein 1 (Homo sapiens) (UniProt Q99828); assay: Validation qHTS for Identification of Calcium Integrin Binding protein 1 (CIB1) Competitor (AID 1508618); conditions: CIB1-GST / FITC-alphaIIb peptide fluorescence polarization; series mostly up to 114 µM
In short: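 Fluorescence polarization with 1 uM CIB1-GST and 100 nM FITC-alphaIIb peptide in HEPES pH 7.4, NaCl, 5 mM CaCl2, Tween20. Compounds at up to 114 uM final, preincubated with protein 15 min; read after 15 min more at RT.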

Measured: Potency

CN(C)c1ccc(O)c2c1C[C@H]1C[C@H]3[C@H](N(C)C)C(=O)C(C(N)=O)=C(O)[C@@]3(O)C(=O)C1=C2O
inactive: [1] | [2] | [3] | [4] | [5]

CCCCCCCCCCCCCCCCCCCCCCO
inactive: [1] | [5]

CC(=O)O[C@H]1C(=O)[C@@]2(C)C([C@H](OC(=O)c3ccccc3)[C@]3(O)C[C@H](OC(=O)[C@H](O)[C@@H](NC(=O)c4ccccc4)c4ccccc4)C(C)=C1C3(C)C)[C@]1(OC(C)=O)CO[C@@H]1C[C@@H]2O (some centres undefined)
inactive: [1] | [6] | [7] | [4]

O=C(O)CCNC(=O)c1ccc(N=Nc2ccc(O)c(C(=O)O)c2)cc1
inactive: [1] | [2] | [3] | [4] | [5]

Cc1ccc(S(=O)(=O)NC(=O)NN2CC3CCCC3C2)cc1 (centres undefined)
inactive: [1] | [2] | [3] | [4] | [5]

COC(=O)C1=C(C)NC(C)=C(C(=O)OC(C)C)C1c1cccc2nonc12 (centres undefined)
inactive: [2] | [3] | [4]

Nc1ccn([C@@H]2O[C@H](CO)[C@@H](O)C2O)c(=O)n1 (some centres undefined)
active: [4] 0.316 µM
inactive: [1] | [6] | [7] | [5]

O=c1oc2cc(O)ccc2s1
inactive: [1] | [5]

O=C(NC(Cc1cc(=O)[nH]c2ccccc12)C(=O)O)c1ccc(Cl)cc1 (centres undefined)
inactive: [1] | [2] | [3] | [4] | [5]

CCN(CC)C(=S)SSC(=S)N(CC)CC
active: [5] 44.7 µM
inactive: [2] | [3] | [6] | [7] | [4] | [9]
14.1 µM (active) and inactive: [8]
